Results: the OligoGym collection

What follows are sequences tested against PTBP2 (assay: pooled miR-30 sensor sort-seq; sequence = guide strand). Details: shRNA.
Note: reference of the scale not given here.

Row | Sequence | sensor-assay potency score (higher = more potent)
1 | TTGGCTGTAACTACCATGCTGC | -0.376
2 | TTAACCATAGTAATAGCTGCTT | 0.167
3 | TTTAATGTATTATCTGTCTTTA | -0.808
4 | TGAACTAGCTAGACCAGTCTGC | 0.184
5 | TTATCTTCAATACAGCACCAAA | -1.15
6 | TAGTTCGTCAGATCCTCTCTTC | 0.267
7 | TTTAGTTCTTTGTGATTCGAGT | -0.551
8 | TTGCTAACCAACAGGACTGTAT | -0.182
9 | TTCATTTAAATTGCTAACCAAC | -1.15
10 | TAACCATAGTAATAGCTGCTTC | -0.782
11 | TAGCTGTACAGTCTGATGTTTA | -0.892

These sequences were tested against PTGDR in the same assay as above. Details: shRNA.

Row | Sequence | sensor-assay potency score (higher = more potent)
12 | ATTAACTGGACAATTATCCTAA | 0.137
13 | TACAGTGAGTCACACACTGGTT | -0.86
14 | TACTGTTAAATCATACTCCTTG | 0.542
15 | TGTACTTACACATTGAAGGTAC | 0.268
16 | TCTGCTTCTTCAGAGGTCCTGT | 0.273
17 | TATCCTAACACACCTCTCCAAA | -1.13
18 | TTGATTCCTACTGACACCCTTG | 0.657
19 | TAAATTTCAAAAACAACTGTAT | -0.297
20 | TAGGCAGCCAGCACCACCGGGC | -0.802
21 | TTTTTATGAATGTCCATCGTAT | -0.379
22 | TTAGTGGAATTGCTGCACCGGC | -1.14
23 | TTTAAGACTTTTAACACTGGTT | -0.351

Each sequence was assayed against PTGDS in the same assay as above. Details: shRNA.

Row | Sequence | sensor-assay potency score (higher = more potent)
24 | TTTTTCCTGAGGAAGGTGGAGG | -1
25 | TTTCTCCTTTAACTCAGCCCTG | -1.14
26 | TTGGGCTGCACGGAGACCTGGG | -0.764
27 | TGAATTTCTCCTTTAACTCAGC | -0.751
28 | TCCGGTAGCTGTAGGAGCCGAG | -0.81
29 | TTATTGTGCAGGATGAAGCCTG | -0.188
30 | TTCTCCTTTAACTCAGCCCTGG | -0.867
31 | TTGCACATGGACAACGCCGCCT | -0.424
32 | TAGTCGGTCTCCACCACTGACA | -1.34
33 | AAGACAATGGTATCCTCTGTGA | -0.868
34 | TACTGGTCGTAGTCGGTCTCCA | -0.484

Each sequence was assayed against PTGFRN in the same assay as above. Details: shRNA.

Row | Sequence | sensor-assay potency score (higher = more potent)
35 | TTTTCTTGGATTTCCTGCCAGT | -0.278
36 | TTTGCTAACATCCCGAACCAGT | -0.807
37 | TTTTCTTTGCTAACATCCCGAA | -0.589
38 | TTAAATATAGGACCTGAGGTTT | -1.13
39 | TTTAGTGTAACACACTTTGTTT | -0.905
